Screening data from PubChem.
In the library only some 18% were active in any assay of this set; here they are far more common.
TDP1 cell noCPT: qHTS for Inhibitors of human tyrosyl-DNA phosphodiesterase 1 (TDP1): qHTS in cells in absence of CPT. Potency, µM (top dose mostly 46.2 µM), without a hit: at the highest dose activity change, negative = growth inhibition, hits mostly inhibitors. 420,000 tested, 15% active. DT40 Tdp1-/- hTDP1 cells, no CPT, ATP luminescence, 48 h; also: nearly all actives have a fitted effect of over 55% in size
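Cells were dispensed at 400 per well, compounds added by pin tool, plates incubated ≥48 hr at 37 °C, then CellTiter-Glo added for 30 min at room temperature before luminescence reading. Line: DT40 Tdp1-/- complemented with hTDP1; camptothecin omitted.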
KAT2A inh: GCN5L2 (KAT2A) acetyltransferase inhibition; Q92830; GCN5L2 HAT assay, ThioGlo1 CoA-SH fluorescence; Potency, µM (doses to about 58.9 µM), without a hit: at the highest dose activity change, negative = inhibition, actives largely listed as inhibitors; 390,000 tested, 0.21% active; AID 504327
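Free CoA generated was detected with ThioGlo1 (50uM) fluorescence at Ex340nm/Em540nm, read immediately and after 20 min at room temperature. Enzyme, 20 nM in HEPES pH 7.5 buffer, saw compounds 15 min before adding 75uM H3(1-25) peptide and 70uM acetyl-CoA.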
VDR inhibitor: blocks the human vitamin D receptor; P11473; VDR-SRC2-3 peptide fluorescence polarization, 2 h; Potency, µM, for the others: max response, negative = inhibition, usual class: inhibitors; 400,000 tested, 0.93% active; AID 504847
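Two reagent solutions held at 4 deg C in the dark were dispensed, compounds pinned at 23 nl, and the mixture incubated 2 h at room temperature. Read-out: fluorescence polarization of VDR–SRC2-3 peptide binding.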
DT40 TDP1 CPT: DT40-hTDP1 cell growth loss with CPT. chicken DT40 Tdp1-/-;hTDP1 cells + 20 nM CPT, ATP luminescence, 48 h. Potency, µM (series often up to 46.2 µM), for inactives: at the top dose activity change, negative = growth inhibition, hits mostly inhibitors. 420,000 tested, 12% active. AID 686979; also: nearly all actives have a fitted effect of over 55% in size
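Chicken DT40 Tdp1-/- cells complemented with human TDP1, 400 cells/well, exposed to compounds plus 20 nM camptothecin for at least 48 h at 37 C; viability read as ATP content by CellTiter-Glo luminescence.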
TDP1 block: inhibitors of human tyrosyl-DNA phosphodiesterase TDP1; Q9NUW8; AID 485290; Potency, µM (doses to about 130 µM), for inactives: at the highest dose activity change, negative = inhibition, actives largely listed as inhibitors; 350,000 tested, 0.28% active; recombinant TDP1, AlphaScreen DNA substrate cleavage; also: nearly all actives have a fitted effect of over 40% in size
Target sequence (Q9NUW8 whole entry, looked up): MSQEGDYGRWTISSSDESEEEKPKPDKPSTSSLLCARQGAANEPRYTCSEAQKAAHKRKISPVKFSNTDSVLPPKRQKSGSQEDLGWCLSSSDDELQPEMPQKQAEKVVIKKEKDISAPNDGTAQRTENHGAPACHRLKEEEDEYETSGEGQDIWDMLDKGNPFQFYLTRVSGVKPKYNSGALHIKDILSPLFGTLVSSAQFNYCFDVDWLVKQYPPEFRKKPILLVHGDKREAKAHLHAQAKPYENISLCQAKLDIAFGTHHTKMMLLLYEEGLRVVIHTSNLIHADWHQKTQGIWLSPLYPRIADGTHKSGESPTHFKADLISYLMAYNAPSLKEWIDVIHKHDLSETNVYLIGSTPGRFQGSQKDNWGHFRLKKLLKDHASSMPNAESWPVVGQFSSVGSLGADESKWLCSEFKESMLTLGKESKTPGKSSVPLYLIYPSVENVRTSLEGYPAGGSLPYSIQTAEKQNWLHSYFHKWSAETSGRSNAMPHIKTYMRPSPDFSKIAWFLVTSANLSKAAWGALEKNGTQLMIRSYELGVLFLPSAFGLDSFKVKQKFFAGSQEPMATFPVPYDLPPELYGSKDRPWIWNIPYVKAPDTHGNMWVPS
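E. coli-derived human Tdp1, 1 nM final. Cpd preinc 15 min RT; substrate 15 nM final, 5 min RT; AS bead mix 10 ug/ml final, 10 min RT. Signal loss = tyrosine-FITC cleavage. No-enzyme wells = max signal.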
PLK1 PBD block: PLK1 (human) polo-box domain binding inhibition | P53350 | Plk1 PBD binding of FITC phosphopeptide, fluorescence polarization | Potency, µM, inactives show max response, negative = inhibition, actives largely listed as inhibitors | 360,000 tested, 2.8% active; also: series mostly up to about 57 µM; nearly all actives have a fitted effect of over 65% in size
Active calls of the source: *; [ ] = another dose, or the depositor's remark. Calls follow the shape of the dose curve; as a rule, active = well fitted curve in the direction sought with a large enough effect; inconclusive = small, poorly fitted or top-dose-only effect, or another doubt; inactive = no such curve, though single readings can be large; an effect the other way counts as inactive or inconclusive. % is scaled to controls: 0 for no effect and ±100 for the full control effect; potency is read from the fitted curve at half-maximal effect.

For COc1ccccc1C(CNC(=O)c1cccc(S(=O)(=O)Nc2ccc(F)cc2)c1)N1CCCC1 (stereo unspecified) the results were TDP1 cell noCPT 21µM*, VDR inhibitor -10%, DT40 TDP1 CPT inconclusive and PLK1 PBD block -3%.
O=C(CSc1nc2c([nH]c3ccccc32)c(=O)n1-c1ccccc1)Nc1cccc(C(F)(F)F)c1 was read as TDP1 cell noCPT 23µM*, KAT2A inh -18%, VDR inhibitor -1%, DT40 TDP1 CPT 15µM* and TDP1 block 4%.
For CC1(C)OC2CC(=O)OCC23C1CC(=O)C1(C)C3CC[C@@]2(C)[C@H](c3ccoc3)OC(=O)C3OC312 (stereo partly specified) the results were KAT2A inh 22%, VDR inhibitor -4% and TDP1 block 7%.
Cc1cnc(C(=O)OCC(=O)Nc2cc(-c3ccccc3)nn2-c2ccccc2)cn1 was read as TDP1 cell noCPT 3%, KAT2A inh 0%, VDR inhibitor 5%, DT40 TDP1 CPT 2%, TDP1 block 0% and PLK1 PBD block 3%.
For CCN(c1ccccc1)c1nc(=O)c2cccnc2s1 the results were TDP1 cell noCPT -29%, KAT2A inh -5%, VDR inhibitor 3%, DT40 TDP1 CPT -17%, TDP1 block -3% and PLK1 PBD block -9%.
For COc1ccc(N2CCN(c3ccc4nnc(CCC(=O)Nc5ccc(C)cc5)n4n3)CC2)cc1 the results were TDP1 cell noCPT 23µM*, KAT2A inh -7%, VDR inhibitor -27%, DT40 TDP1 CPT inconclusive and PLK1 PBD block -3%.
CCCCN1C(=O)CCC(C(=O)O)C1c1ccc([N+](=O)[O-])cc1 (stereo unspecified) was read as TDP1 cell noCPT 18%, KAT2A inh 4%, VDR inhibitor -7%, DT40 TDP1 CPT 3% and PLK1 PBD block -6%.
Screening CCOC(=O)CN(C(=O)CSc1nnc2c(n1)[nH]c1ccc(OC)cc12)c1ccc(F)cc1 returned TDP1 cell noCPT inconclusive, KAT2A inh -11%, VDR inhibitor 7%, DT40 TDP1 CPT 21µM*, TDP1 block 8% and PLK1 PBD block 2%.
For Cc1ccc(N2C(=O)CC(Cc3ccc(Cl)cc3)C2=O)cc1 (stereo unspecified) the results were TDP1 cell noCPT 6%, KAT2A inh -3%, VDR inhibitor 8%, DT40 TDP1 CPT -2% and PLK1 PBD block -7%.
CN(C)C(=O)c1ccc(-c2cc(N(C)Cc3ccco3)ncn2)cc1 was read as TDP1 cell noCPT -4%, KAT2A inh -5%, VDR inhibitor inconclusive and DT40 TDP1 CPT -7%.
Screening O=[N+]([O-])c1cc2cccnc2c2ncccc12 returned TDP1 cell noCPT inconclusive, KAT2A inh 2%, VDR inhibitor -1%, DT40 TDP1 CPT inconclusive, TDP1 block 0% and PLK1 PBD block -18%.
Screening Cc1cc(CNC(=O)c2cnn(-c3ncc4c(n3)-c3ccccc3CCC4)c2C2CC2)on1 returned TDP1 cell noCPT inconclusive and DT40 TDP1 CPT -6%.
COc1ccc(NC(=O)COc2cccc3c2OC(C)(C)C3)cc1OC was read as TDP1 cell noCPT 13µM*, KAT2A inh -4%, VDR inhibitor 19%, DT40 TDP1 CPT 21µM*, TDP1 block 0% and PLK1 PBD block 0%.
CCOc1ccccc1NC(=O)c1ccc(NC(=O)c2ccco2)cc1 was read as TDP1 cell noCPT 16µM*, KAT2A inh -8%, VDR inhibitor -4%, DT40 TDP1 CPT inconclusive, TDP1 block 2% and PLK1 PBD block -6%.
Screening O=C(C1CCN(S(=O)(=O)c2cccc3nonc23)CC1)N1CCN(c2cccc(Cl)c2)CC1 returned TDP1 cell noCPT 15µM*, KAT2A inh -3%, VDR inhibitor 12%, DT40 TDP1 CPT 26µM* and TDP1 block 0%.
For Cc1ccc(-c2nn(-c3cccc(F)c3)cc2CN2CCN(c3ccccn3)CC2)o1 the results were TDP1 cell noCPT 23µM*, KAT2A inh -4%, VDR inhibitor -33%, DT40 TDP1 CPT inconclusive, TDP1 block 5% and PLK1 PBD block -18%.
For CCN(CC)S(=O)(=O)c1cccc(C(=O)Nc2nnc(C)s2)c1 the results were TDP1 cell noCPT 7%, KAT2A inh -6%, VDR inhibitor -6%, DT40 TDP1 CPT 6%, TDP1 block 6% and PLK1 PBD block 0%.
`COc1cccc(CN2CCC2(C)C(=O)Nc2cccc(Oc3ccccc3)c2)c1F` (stereo unspecified) gave TDP1 cell noCPT 7.3µM*, DT40 TDP1 CPT 10µM* and PLK1 PBD block -6%.
`CN(C)c1ccc(/C=C(\C#N)c2nc3ccccc3c(=O)[nH]2)cc1` gave TDP1 cell noCPT -10%, KAT2A inh -5%, VDR inhibitor inconclusive, DT40 TDP1 CPT -6% and TDP1 block 1%[12.3 µM].
CCc1cccc(NC(=O)c2snc3c(=O)[nH]cnc23)c1 was read as TDP1 cell noCPT -13%, KAT2A inh -1%, VDR inhibitor -3%, DT40 TDP1 CPT -8%, TDP1 block 4% and PLK1 PBD block 0%.
`CC(C)OCCCN(CC(O)c1ccccc1)CC(O)c1ccccc1` (stereo unspecified) gave TDP1 cell noCPT inconclusive, KAT2A inh 2%, VDR inhibitor 14%, DT40 TDP1 CPT inconclusive, TDP1 block 0% and PLK1 PBD block 1%.
CCOc1cc(C2c3c(-c4cc(C)ccc4O)n[nH]c3C(=O)N2CCCOC(C)C)ccc1O (stereo unspecified) was read as TDP1 cell noCPT inconclusive, KAT2A inh -21%, VDR inhibitor 9%, DT40 TDP1 CPT inconclusive and TDP1 block 1%.
O=C(Nc1cccc(C(F)(F)F)c1)Nc1ccc2nc([C@@H]3O[C@H](CO)[C@@H](O)[C@H](O)[C@H]3O)[nH]c2c1 was read as TDP1 cell noCPT 6%, DT40 TDP1 CPT 10% and PLK1 PBD block 0%.
COCCn1c(=NC(=O)C2COc3ccccc3O2)sc2cc(S(N)(=O)=O)ccc21 (stereo unspecified) was read as TDP1 cell noCPT inconclusive, KAT2A inh -3%, VDR inhibitor -3%, DT40 TDP1 CPT inconclusive, TDP1 block -2% and PLK1 PBD block 3%.
CN(c1ccccc1)c1ccc(/C=C(\C#N)c2nnc3n2CCCCC3)cc1[N+](=O)[O-] was read as TDP1 cell noCPT 12µM*, KAT2A inh -7%, VDR inhibitor inconclusive, DT40 TDP1 CPT 18µM*, TDP1 block 11% and PLK1 PBD block -18%.
For O=C(O)CNc1ccc(S(=O)(=O)C(F)(F)F)cc1[N+](=O)[O-] the results were TDP1 cell noCPT -2%, KAT2A inh -1%, VDR inhibitor 15%, DT40 TDP1 CPT -3%, TDP1 block -3% and PLK1 PBD block -18%.
